# The campaign covered roughly 66,000 compounds. About 960 (1.5%) showed an effect of 50% or more. Many of the other results were omitted from the sample, so strong results are more common in it than they were.
# System: Trypanosoma brucei
# Experiment: Trypanosoma brucei 72 hour study
# Assay type: functional, organism-based
# Parameters: scale not given: in the data most compounds retested in dose-response had high values
structure (smiles),measurement,setting,value
COc1ccc(CC(=O)N2CCC[C@@H](N)[C@@H]2c2ccccc2F)cc1.Cl,Percent Effect,"30.3 µM, […]",4.872%
COc1cccc(CCC(=O)N2CCC[C@@H](N)[C@@H]2c2ccccc2F)c1.Cl,Percent Effect,"30.3 µM, […]",35.53%
N[C@@H]1CCCN(C(=O)Cc2c[nH]c3ccccc23)[C@H]1c1ccccc1F,Percent Effect,"30.3 µM, […]",82.48%
Cc1cc(C(=O)N2CCC3(CC2)C(=O)N(C)CCN3CC2CC2)c(C)o1.O=C(O)C(F)(F)F,Percent Effect,"30.3 µM, […]",5.817%
COCCN1C(=O)[C@]2(CC[C@@H]3CN(Cc4ccccc4F)C[C@@H]32)N=C1C.O=C(O)C(F)(F)F,Percent Effect,"30.3 µM, […]",-70.3%
COCc1nn(C(C)C)c2c1CCN(Cc1ccccn1)C2.O=C(O)C(F)(F)F.O=C(O)C(F)(F)F,Percent Effect,"30 µM, 30.03 µM",-4.66%
CCS(=O)(=O)N1CCC2(CN(c3ccsc3)C(=O)CN2C)C1.O=C(O)C(F)(F)F (stereo unspecified),Percent Effect,"30 µM, 30.03 µM",-22.46%
Cc1csc(Nc2cc(C3CCCCN3C)nc(C)n2)n1 (stereo unspecified),Percent Effect,"30 µM, 30.03 µM",67.05%
Cc1nc(Nc2nccs2)cc(C2CN(C(C)C)C2)n1,Percent Effect,"30.3 µM, […]",5.847%
Cc1csc(Nc2cc(C3CN(C(C)C)C3)nc(C)n2)n1,Percent Effect,"30.3 µM, […]",84.55%
CNCC(=O)N1CC(c2cc(Nc3nc(C)cs3)nc(C)n2)C1.Cl,Percent Effect,"30.3 µM, […]",20.55%
Cc1nc(Nc2nncs2)cc(C2CCCN2C)n1 (stereo unspecified),Percent Effect,"30.3 µM, […]",-36.12%
Cc1nc(Nc2nnc(C)s2)cc(C2CCCN2C)n1 (stereo unspecified),Percent Effect,"30 µM, 30.03 µM",-13.78%
Cc1cccc(CN2C[C@@H]3COC[C@]3(CNC(=O)c3cccn3C)C2)n1.O=C(O)C(F)(F)F.O=C(O)C(F)(F)F,Percent Effect,"30 µM, 30.03 µM",12.67%
O=C(O)C(F)(F)F.O=C(O)C(F)(F)F.c1cncc(OCc2noc3c2CN(Cc2cccs2)CC3)c1,Percent Effect,"30 µM, 30.03 µM",-9.325%
Cc1ccc(CN2CC[C@H]3[C@@H]2CCC(=O)N3CCN2CCCC2)s1.O=C(O)C(F)(F)F.O=C(O)C(F)(F)F,Percent Effect,"30 µM, 30.03 µM",11.06%
O=C(O)C(F)(F)F.O=C(c1cnc2ccccc2c1)N1CCC2(CCN2c2ncccn2)C1 (stereo unspecified),Percent Effect,"30 µM, 30.03 µM",-41.44%
CN1CCCC(c2cccc(-c3cccc(C(F)(F)F)c3)n2)C1 (stereo unspecified),Percent Effect,"30.3 µM, […]",71.49%
CN1CCCC(c2cccc(-c3cccc(F)c3)n2)C1 (stereo unspecified),Percent Effect,"30.3 µM, […]",6.457%
CN1CCCC(c2cncc(-c3cccc(C(F)(F)F)c3)n2)C1 (stereo unspecified),Percent Effect,"30.3 µM, […]",45.17%
CN(C)C(=O)Cn1c2c(ccc1=O)CCN(Cc1cnn(C)c1)CC2.O=C(O)C(F)(F)F,Percent Effect,"30.3 µM, […]",-19.86%
O=C(NCc1ccco1)[C@H]1CC[C@@H]2[C@@H](CCN2c2ncc(F)cn2)O1.O=C(O)C(F)(F)F,Percent Effect,"30 µM, 30.03 µM",-7.643%
Cc1ccc(N(C)S(=O)(=O)c2cc(C(=O)O)cs2)cc1,Percent Effect,"30.3 µM, […]",-13.08%
Cl.NC(=O)C(c1ccc(F)cc1)N1CCN(CCO)CC1 (stereo unspecified),Percent Effect,"30 µM, 30.03 µM",-19.82%
FC(F)(F)c1ccc(-c2cc(NC3CCNCC3)nc3[nH]ccc23)nc1,Percent Effect,"30.3 µM, […]",-0.8147%
COc1nccnc1-c1cc(NC2CCNCC2)nc2[nH]ccc12,Percent Effect,"30 µM, 30.03 µM",-21.13%
Nc1ccnc(-c2cc(NC3CCNCC3)nc3[nH]ccc23)c1,Percent Effect,"30.3 µM, […]",98.23%
CN(C)CCN1CCC2(CCN(C(=O)c3ccc(F)cc3)CC2)C1=O.O=C(O)C(F)(F)F,Percent Effect,"30.3 µM, […]",-18.87%
CS(=O)(=O)NCc1cnc2n1CCN(Cc1ccoc1)CC2.O=C(O)C(F)(F)F,Percent Effect,"30 µM, 30.03 µM",-17.96%
CC(C)(C)c1cn2c(n1)C(CNCc1cnn3ccccc13)CCC2 (stereo unspecified),Percent Effect,"30.3 µM, […]",100%
CC(C)(C)c1ncc(CNCC2CCCn3ccnc32)s1 (stereo unspecified),Percent Effect,"30.3 µM, […]",9.708%
Cc1ccc(CNCC2CCCn3ccnc32)s1 (stereo unspecified),Percent Effect,"30.3 µM, […]",6.823%
CC(C)(C)c1cn2c(n1)C(CNCc1ccccn1)CCC2 (stereo unspecified),Percent Effect,"30.3 µM, […]",52.9%
Cn1cccc1CNCC1CCCn2cc(C(C)(C)C)nc21 (stereo unspecified),Percent Effect,"30.3 µM, […]",99.88%
Cc1cn2c(n1)C(CNCc1cccc3c1OCO3)CCC2 (stereo unspecified),Percent Effect,"30.3 µM, […]",8.746%
Cn1cccc1CNCc1nnc2n1CCCC2C(F)(F)F (stereo unspecified),Percent Effect,"30.3 µM, […]",-4.039%
Cc1cn2c(n1)C(CNCc1cnn3ccccc13)CCC2 (stereo unspecified),Percent Effect,"30.3 µM, […]",-7.399%
Cc1nc(C)c(CNCC2CCCn3ccnc32)s1 (stereo unspecified),Percent Effect,"30.3 µM, […]",-1.913%
O=C(O)C(F)(F)F.O=C(c1cccc(Cl)c1)N1CC[C@H]2[C@H]1CCN2CC1CCOCC1,Percent Effect,"30 µM, 30.03 µM",13.39%
Cc1noc(C)c1CN1CCC2(CCN(Cc3cccc(F)c3)CC2)C1.O=C(O)C(F)(F)F.O=C(O)C(F)(F)F,Percent Effect,"30.3 µM, […]",-58.32%
Cc1ccc(CN(CCCn2ccnc2)Cc2cnn(C)c2)s1.O=C(O)CC(O)(CC(=O)O)C(=O)O,Percent Effect,"30.3 µM, […]",-61.1%
CNc1ncc2c(n1)CN(C1CC(C)(C)NC(C)(C)C1)C2=O,Percent Effect,"30.3 µM, […]",8.017%
CCn1nc(C)c2nc(C)nc(NC3CCCC3)c21,Percent Effect,"30 µM, 30.03 µM",-3.661%
CCn1nc(C)c2nc(C(C)C)nc(NCCc3ccc(O)cc3)c21,Percent Effect,"30.3 µM, […]",39.22%
CCn1nc(C)c2nc(C)nc(NCCc3ccc(C)cc3)c21,Percent Effect,"30.3 µM, […]",100.2%
CCc1nc(NCCCn2cccn2)c2c(n1)c(C)nn2CC,Percent Effect,"30.3 µM, […]",-16.86%
CCCc1nc(NCCCn2cccn2)c2c(n1)c(C)nn2CC,Percent Effect,"30.3 µM, […]",10.65%
CCCn1c(NCCc2ccccc2)nc2c(C)nn(C)c2c1=O,Percent Effect,"30.3 µM, […]",99.9%
CCn1c(NCc2ccccc2)nc2c(C)nn(C)c2c1=O,Percent Effect,"30.3 µM, […]",-7.911%
CCCc1nc(NCCCO)c2c(n1)c(C)nn2CC,Percent Effect,"30 µM, 30.03 µM",38.76%
Cc1nn(C)c2c(=O)n(C(C)C)c(NCCc3ccccc3)nc12,Percent Effect,"30.3 µM, […]",4.366%
CCn1nc(C)c2nc(C)nc(NCCCn3cccn3)c21,Percent Effect,"30.3 µM, […]",-1.841%
CCCc1nc(NCCc2ccccc2)c2c(n1)c(C)nn2CC,Percent Effect,"30.3 µM, […]",99.68%
CCn1nc(C)c2nc(C)nc(NCCc3ccccc3)c21,Percent Effect,"30.3 µM, […]",92.15%
COc1cccc(CN2C[C@@H]3CC[C@@](O)(c4ccccn4)[C@@H]3C2)c1OC.O=C(O)CC(O)(CC(=O)O)C(=O)O,Percent Effect,"30.3 µM, […]",-12.48%
CC(=O)N1[C@H](CN(C)C)C[C@@H]2CN(C(=O)Cc3cccs3)CC[C@@H]21.O=C(O)C(F)(F)F,Percent Effect,"30.3 µM, […]",-71.88%
Cn1cccc1C(=O)N[C@H]1CN(Cc2ccoc2)[C@@H]2CCCO[C@H]12.O=C(O)C(F)(F)F,Percent Effect,"30.3 µM, […]",-1.992%
Cc1cccc(CN2CCc3ncnc(NC4CCC4)c3CC2)n1.O=C(O)C(F)(F)F.O=C(O)C(F)(F)F,Percent Effect,"30 µM, 30.03 µM",-15.74%
Cc1cc(C(=O)N2CC[C@H]3C[C@H](c4ccncn4)O[C@@H]3C2)no1,Percent Effect,"30 µM, 30.03 µM",-17.17%
CN(Cc1cccnc1)Cc1cncc2c1CCN(Cc1ccoc1)C2.Cl.Cl.Cl,Percent Effect,"30.3 µM, […]",-64.05%
O=C(O)C(F)(F)F.c1cc(CN2C[C@H](OCC3CCOCC3)[C@H]3COC[C@H]32)co1,Percent Effect,"30.3 µM, […]",-13.64%
Cc1ccc(S(=O)(=O)N2CC[C@H]3CO[C@H](CN(C)C)[C@H]3C2)cc1.O=C(O)C(F)(F)F,Percent Effect,"30 µM, 30.03 µM",-6.145%
Cc1ccc(CN2CCC3(CC2)NC(=O)CC3c2ccncc2)cc1C.O=C(O)C(F)(F)F.O=C(O)C(F)(F)F (stereo unspecified),Percent Effect,"30 µM, 30.03 µM",-19.59%
Fc1ccc(-c2nc(CN3CCOC(Cn4cccn4)C3)co2)cc1 (stereo unspecified),Percent Effect,"30.3 µM, […]",15.69%
COc1cc(OC)cc(-c2cc(CN)nc3ccnn23)c1.Cl,Percent Effect,"30.3 µM, […]",0.9349%
Cc1ccc(CN2Cc3ccnn3CC(C(=O)NCC3CC3)C2)o1.O=C(O)C(F)(F)F.O=C(O)C(F)(F)F (stereo unspecified),Percent Effect,"30.3 µM, […]",-12.67%
Cc1cccc(-c2noc(CN3CCOC(Cn4cccn4)C3)n2)c1 (stereo unspecified),Percent Effect,"30.3 µM, […]",7.086%
CCCc1nc(NCCCOCC)c2c(n1)c(C)nn2CC,Percent Effect,"30.3 µM, […]",-18.63%
CCCc1nc(NCCOC)c2c(n1)c(C)nn2CC,Percent Effect,"30.3 µM, […]",-10.53%
CCCc1nc(NCCCOC)c2c(n1)c(C)nn2CC,Percent Effect,"30.3 µM, […]",88.3%
CCOc1ncccc1CNC(=O)NCC(O)c1ccccc1OC (stereo unspecified),Percent Effect,10 µM,-66.27%
COc1c(C)cc(CNCc2ccnc(N3CCOCC3)c2)cc1C.Cl,Percent Effect,"30.3 µM, […]",15.01%
same,Percent Effect,"10 mM, 10 mM as filed; unlikely as a test dose",-23.82%
COc1ccc(CNC(C)c2ccc(Cl)c(Cl)c2)c(OC)c1OC (stereo unspecified),Percent Effect,"30 µM, 30.03 µM",20.68%
c1ccc(-c2cc(NCCCC3CCOC3)n3nccc3n2)cc1 (stereo unspecified),Percent Effect,"30.3 µM, […]",35.81%
Cc1cc2nc(-c3ccccc3)cc(NCC3CCS(=O)(=O)C3)n2n1 (stereo unspecified),Percent Effect,"30.3 µM, […]",6.285%
Cc1cc2nc(-c3ccccc3)cc(NCC3CCCOC3)n2n1 (stereo unspecified),Percent Effect,"30.3 µM, […]",87.98%
COc1cccc(C(NCc2ccc(SC)cc2)c2nccn2C)c1 (stereo unspecified),Percent Effect,10 µM,-34.89%
CCOCC1CN(Cc2cccs2)Cc2nn(C)cc21.O=C(O)C(F)(F)F (stereo unspecified),Percent Effect,"30 µM, 30.03 µM",-3.631%
CCN(CC1CN(Cc2nc(C3CC3)no2)CCO1)c1cccnn1 (stereo unspecified),Percent Effect,"30 µM, 30.03 µM",37.04%
Cc1ccc(C(=O)N2CCCC(Nc3ccc(F)cc3)C2)cc1 (stereo unspecified),Percent Effect,"30 µM, 30.03 µM",-28.83%
CSc1ccc(C(=O)N2CCCC(Nc3ccc(F)cc3)C2)cc1 (stereo unspecified),Percent Effect,"30 µM, 30.03 µM",63.86%
COC(=O)c1ccc(C(=O)N2CCCC(Nc3ccc(F)cc3)C2)cc1 (stereo unspecified),Percent Effect,"30 µM, 30.03 µM",-14.97%
CN(C)C(=O)COC[C@]12COC[C@H]1CN(CCc1ccccc1)C2.O=C(O)C(F)(F)F,Percent Effect,"30.3 µM, […]",-48.5%
CCCc1nc(CNCC2CCCN2c2cccnn2)cs1 (stereo unspecified),Percent Effect,"30.3 µM, […]",34.1%
c1ccc(-c2nc(CNCC3CCCN3c3cccnn3)co2)cc1 (stereo unspecified),Percent Effect,"30.3 µM, […]",97.98%
CCc1nc(CN2CCOC(CNc3cccnn3)C2)cs1 (stereo unspecified),Percent Effect,"30.3 µM, […]",-0.3167%
CC(C)c1nc(CNCC2CCCN2c2cccnn2)cs1 (stereo unspecified),Percent Effect,"30.3 µM, […]",100.4%
CC(C)CCc1nc(CNCC2CCCN2c2cccnn2)cs1 (stereo unspecified),Percent Effect,"30.3 µM, […]",99.06%
CC(C)c1nc(CN2CCOC(CNc3cccnn3)C2)cs1 (stereo unspecified),Percent Effect,"30.3 µM, […]",100.6%
c1cnnc(N2CCCC2CNCc2csc(-c3ccco3)n2)c1 (stereo unspecified),Percent Effect,"30.3 µM, […]",17.07%
CCc1nc(CNCC2CCCN2c2cccnn2)cs1 (stereo unspecified),Percent Effect,"30.3 µM, […]",4.558%
CN(Cc1coc(-c2ccccc2)n1)CC1CCCN1c1cccnn1 (stereo unspecified),Percent Effect,"30 µM, 30.03 µM",-1.174%
c1ccc(-c2nnc(CNCC3CCCN3c3cccnn3)o2)cc1 (stereo unspecified),Percent Effect,"30 µM, 30.03 µM",-41.79%
Cc1nc(CN2CCOC(CNc3cccnn3)C2)cs1 (stereo unspecified),Percent Effect,"30 µM, 30.03 µM",-27.36%
Cc1nc(CNCC2CCCN2c2cccnn2)cs1 (stereo unspecified),Percent Effect,"30 µM, 30.03 µM",-9.671%

# Reference: ChEMBL document CHEMBL3988442, “University of Dundee, Small-Polar-MMV Screening Library” (2021)
